Neddyl block: inhibitors of cullin neddylation, primary screen, biochemical, TR-FRET, uHTS, NAE and Ubc12; actives 0.58% (n = 360,000); AID 651699, 2012; NEDD8-conjugating enzyme Ubc12 (Homo sapiens) + NEDD8-activating enzyme E1 regulatory …; calls only at 25 µM; in the data active = inhibition above about 36%
PfGluPho inh: PfG6PD enzyme inhibitors, primary screen, biochemical, fluorescence intensity, uHTS; PfGluPho enzyme, NADPH resazurin-diaphorase fluorescence; actives 0.78% (n = 350,000); inhibition, % at 20 µM; glucose-6-phosphate dehydrogenase-6-phosphogluconolactonase (Plasmodium falciparum 3D7);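 active = inhibition reaching at least a set limit at 20 µM in the primary screen, cut at about 59% in these data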;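 also: 0% = DMSO wells with substrate and 100% = DMSO wells lacking glucose-6-phosphate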
proKLK7 act: proKLK7 zymogen activators, primary screen, biochemical, fluorescence intensity; purified proKLK7, EDANS-DABCYL substrate fluorescence; 100% is mature enzyme control, 0% vehicle; AID 652039, 2013; actives 0.9% (n = 370,000); activation, % at 7 µM; Kallikrein-7 (Homo sapiens), P49862;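 active = activation above the mean of all tested compounds plus 3 SD, computed per campaign excluding outliers beyond control limits, cut at about 13% in these data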
Target sequence (P49862 whole entry, looked up): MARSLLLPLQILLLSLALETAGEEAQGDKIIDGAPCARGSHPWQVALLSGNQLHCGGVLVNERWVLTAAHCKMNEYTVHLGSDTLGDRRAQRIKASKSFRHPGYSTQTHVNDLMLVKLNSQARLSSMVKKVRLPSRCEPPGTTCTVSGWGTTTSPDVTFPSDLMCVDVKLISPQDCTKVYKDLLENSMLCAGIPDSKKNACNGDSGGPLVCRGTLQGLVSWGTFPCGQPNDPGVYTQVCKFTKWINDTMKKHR
FAS-TE inh: FAS thioesterase domain inhibitors, primary screen, biochemical, fluorescence intensity, uHTS; recombinant FAS-TE, OMFH fluorogenic substrate, fluorescence endpoint; actives 0.67% (n = 360,000); AID 602261, 2012; inhibition, % at 15 µM; Fatty acid synthase (Homo sapiens), P49327;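 active = compounds whose normalised, plate-corrected inhibition of enzyme fluorescence in the single-dose primary screen is 50% or more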;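 also: 0% = DMSO with enzyme and 100% = substrate without enzyme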
PfGluPho conf: PfG6PD inhibitors, hit retest, confirmation, biochemical, fluorescence intensity, single concentration | shares compounds with PfGluPho inh | recombinant PfGluPho, NADPH-diaphorase-resazurin fluorescence | inhibition, % at 20 µM | actives 34% (n = 2,400) | AID 504753, 2011;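 active = inhibition of at least 50% at 20 µM in any single replicate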;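 also: 0% = DMSO with substrate and 100% = DMSO lacking glucose-6-phosphate substrate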
Diaphorase 10uM: diaphorase inhibitors and chemical oxidizers, confirmation, counter-screen for P. falciparum G6PD inhibitor project, biochemical, fluorescence intensity, 10 µM NADPH; shares compounds with PfGluPho inh; diaphorase-coupled resazurin reduction, NADPH 10 uM; inhibition, % at 20 µM; actives 39% (n = 820); AID 504862, 2011;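 active = average inhibition reaching 50% or more with the compound at 20 µM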;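 also: resorufin red fluorescence formed as diaphorase reduces resazurin using NADPH; 0% = DMSO with enzyme and 100% = DMSO without enzyme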
Diaph ctr 30uM: diaphorase inhibitors and chemical oxidizers, confirmation, counter-screen for P. falciparum G6PD inhibitor project, biochemical, fluorescence intensity, 30 µM NADPH; Diaphorase/resazurin coupled assay, resorufin fluorescence; actives 29% (n = 820); inhibition, % at 20 µM; shares compounds with PfGluPho inh;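 active = inhibition averaging 50% or more, tested at 20 µM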;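 also: 0% = DMSO with enzyme and 100% = DMSO wells lacking diaphorase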
FAS-TE conf: FAS thioesterase domain inhibitors, confirmation, biochemical, fluorescence intensity, single concentration | shares compounds with FAS-TE inh | recombinant FAS-TE, OMFH fluorogenic substrate | inhibition, % at 15 µM | actives 45% (n = 2,300);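 active = compounds inhibiting the enzyme by at least 50% at 15 µM in any one of the replicates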;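 also: 0% = enzyme with DMSO only and 100% = wells lacking enzyme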
KLK7 act conf: proKLK7 zymogen activators, confirmation, biochemical, fluorescence intensity, triplicate | actives 68% (n = 3,200) | shares compounds with proKLK7 act | purified proKLK7, EDANS-DABCYL substrate fluorescence; scaled: vehicle 0, mature enzyme 100 | activation, % at 7 µM;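 active = activation, as change over the incubation, above the mean of all tested compounds plus 3 SD, cut at about 13% in these data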
EDANS interfere: EDANS-DABCYL substrate optical interference, artefact control for kallikrein-7 zymogen activator project, biochemical, fluorescence intensity, high throughput | shares compounds with proKLK7 act | no enzyme, 4 h; solvent 0%, active enzyme control 100% | activation, % at 7 µM | actives 80% (n = 3,200);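 active = activation above the all-compound mean plus 3 SD, ignoring values outside control-based bounds, cut at about 4.8% in these data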;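 also: value is the 4 h activation minus the activation read at time zero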
K7 EDANS ctr: counter-screen for kallikrein-7 activators: EDANS-DABCYL interference, dose response; actives 20% (n = 250); EC50, µM; AID 720493; shares compounds with proKLK7 act; EDANS-DABCYL peptide fluorescence interference, no enzyme;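 active = compounds that raise the fluorescence signal in this interference counterscreen, with EC50 at or below 10 µM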;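 also: intact quenched peptide substrate alone read at 355 nm excitation and 520 nm emission; signal is fluorescence gain from T0 to T4 after four hours at room temperature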
* = called active by the depositor; i = inactive; / = no result shown; + = active, no number. An excerpt weighted towards active compounds, which were near 2.7% of everything screened.

SMILES | Neddyl block | PfGluPho inh | proKLK7 act | FAS-TE inh | PfGluPho conf | KLK7 act conf | EDANS interfere | others
O=S(=O)(c1ccccc1Br)N(Cc1cn(Cc2ccccc2)nn1)C1CC1 | / | / | 1 | / | / | / | /
COc1ccc2nc3cc(Cl)ccc3c(Nc3ccc(O)c(CN4CCN(C)CC4)c3)c2c1 | i | 109* | 22* | -4 | 45* | 32* | 22* | Diaphorase 10uM=33;Diaph ctr 30uM=40;K7 EDANS ctr=>69
O=S1(=O)CC2c3ccccc3CN2CN1C1CCCC1 (stereo not given) | / | / | 0 | / | / | / | /
O=C(NCCc1ccccc1)OCc1cn(Cc2cc(F)ccc2F)nn1 | / | / | 0 | / | / | / | /
CN(CCO)c1cc(Sc2nc3ccccc3s2)c2nonc2c1[N+](=O)[O-] | i | 88* | 0 | 74* | 70* | / | / | Diaphorase 10uM=4;Diaph ctr 30uM=-12;FAS-TE conf=74*
CCOC(=O)c1oc2cc(C)cc(C)c2c1C | i | 5 | 0 | 14 | / | / | /
O=C(Nc1ccccc1)Nc1sccc1-c1nc2ccccc2s1 | i | 84* | 35* | 31 | 3 | -212 | -177
Cn1cc(C2(c3c[nH]c4ccccc34)CCN(C(=O)OC(C)(C)C)CC2)c2ccccc21 | / | / | -1 | / | / | / | /
CCOC(=O)C1=C(CSc2nc(-c3ccncc3)ccc2C#N)OC(N)=C(C#N)C1c1ccc(OC)cc1 (stereo not given) | i | 59* | 26* | 20 | 10 | 67* | 66*
CCCCOCCCNC(=O)C[C@@H]1C(=O)N2CCCC3=C2[C@@]1(C(=O)OC)CCCC3 | / | / | 0 | / | / | / | /
Cc1cc(-n2c(C)cc(C(=O)COc3ccc4ccc(=O)oc4c3)c2C)no1 | + | 89* | 59* | 38 | 39 | 44* | 54*
CCCCNS(=O)(=O)c1cccc(NC(=O)[C@H]2C[C@H](O)[C@@H](CO)O2)c1 | i | / | 0 | -6 | / | / | /
CC(=O)N(C1=C(Cl)C(=O)c2ccccc2C1=O)C1CCCCC1 | i | 116* | -1 | 80* | 113* | / | / | Diaphorase 10uM=98*;Diaph ctr 30uM=95*;FAS-TE conf=71*
CC(C)(C)c1ccc(CSc2ccc(S(=O)(=O)N3CCOCC3)cn2)cc1 | i | 33 | 0 | 82* | / | / | / | FAS-TE conf=74*
O=C(COC(=O)c1cc([N+](=O)[O-])ccc1NCCO)c1ccccc1 | i | 8 | 0 | 59* | / | / | / | FAS-TE conf=68*
CCc1nc2c(OCCOc3ccc(F)cc3)cccn2c1N(C=O)Cc1ccc(OC)cc1 | i | / | 1 | 16 | / | / | /
O=C(CSc1nc2cc([N+](=O)[O-])ccc2n1-c1ccccc1)NCc1ccc2c(c1)OCO2 | i | 68* | 0 | 52* | -6 | / | / | FAS-TE conf=36
O=[N+]([O-])c1ccc2ncnc(N3CCN(Cc4ccc5c(c4)OCO5)CC3)c2c1 | i | 18 | -1 | 82* | / | / | / | FAS-TE conf=87*
Cc1cccn2c(=O)c3cc(C(=O)NC(C)C)c(=N)n(Cc4ccncc4)c3nc12 | / | 73* | 116* | -2 | 21 | 32* | 37*
